Compound activity from PubChem.
HP1b chromo inh: HTS for Inhibitors of HP1-beta Chromodomain Interactions with Methylated Histone Tails; Chromobox protein homolog 1 (Homo sapiens), P83916; AlphaScreen HP1-beta / biotin-H3K9me3 peptide binding; Potency, µM (highest dose often 114 µM), for the others: at the top dose activity change, negative = inhibition, most hits filed as inhibitors; hit rate 0.56% among 390,000; AID 540317, 2011; further: nearly all actives have a fitted effect of over 70% in size
Target sequence (P83916 whole entry, looked up): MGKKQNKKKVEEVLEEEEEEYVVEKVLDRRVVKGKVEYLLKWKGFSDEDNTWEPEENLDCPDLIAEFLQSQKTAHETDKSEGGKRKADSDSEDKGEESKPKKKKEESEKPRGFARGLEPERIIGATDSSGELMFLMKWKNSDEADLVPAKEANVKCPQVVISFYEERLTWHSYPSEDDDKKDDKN
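HP1-beta protein (50 nM final) preincubated 30 min at room temperature with biotinylated H3(1-18)K9me3 peptide (50 nM) in PBS pH 7.4, 0.01% Tween-20, then compound added for 30 min. AlphaScreen streptavidin donor/nickel chelate acceptor beads (10 ug/mL final), 30 min dark, luminescence read.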
Sfp PPTase inh: qHTS Assay for Inhibitors of Bacillus subtilis Sfp phosphopantetheinyl transferase (PPTase). Potency, µM, for inactives: largest response in the series, negative = inhibition, most hits filed as inhibitors. hit rate 3.5% among 310,000. 4'-phosphopantetheinyl transferase ffp (Bacillus subtilis), Q9F4F7. Biochemical Sfp PPTase activity, qHTS;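 further: the enzyme is Sfp with the accession as filed and its product quenches rhodamine fluorescence; 0% = enzyme reaction without inhibitor and -100% = no enzyme wells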
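Compounds were incubated with enzyme (final 15 nM) for 15 min at room temperature before substrate addition started the reaction. Fluorescence at 525 nm excitation, 598 nm emission was recorded immediately and after 30 minutes.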
G9a block: qHTS Assay for Inhibitors of Histone Lysine Methyltransferase G9a. Potency, µM (highest dose often 102 µM), for the others: top-dose activity, negative = inhibition, usual class: inhibitors. G9a H3K9 monomethylation, AlphaScreen, 2 h. Histone-lysine N-methyltransferase EHMT2 (Homo sapiens), Q96KQ7. hit rate 8.8% among 350,000; further: on the % scale 0 is the no-effect control and ±100 the full control effect; nearly all actives have a fitted effect of over 75% in size
Target sequence (Q96KQ7 913-1193 limits assumed): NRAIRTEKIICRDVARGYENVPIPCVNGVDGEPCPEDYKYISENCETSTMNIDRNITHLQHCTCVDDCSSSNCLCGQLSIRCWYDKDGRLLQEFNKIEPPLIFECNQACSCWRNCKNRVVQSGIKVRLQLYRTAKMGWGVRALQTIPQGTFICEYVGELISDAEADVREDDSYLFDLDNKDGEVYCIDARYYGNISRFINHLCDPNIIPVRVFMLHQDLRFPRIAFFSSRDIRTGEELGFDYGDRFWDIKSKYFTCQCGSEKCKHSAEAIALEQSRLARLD
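G9a (20 nM) was preincubated 15 min with compound, then reacted 2 h at room temperature with 500 nM biotin-H3K9 peptide and 20 µM SAM. Monomethyl-H3K9 detected by AlphaScreen using anti-H3K9me1 antibody.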
JMJD2A Tudor inh: qHTS Assay for Inhibitors of JMJD2A-Tudor Domain; Lysine-specific demethylase 4A (Homo sapiens), O75164; AlphaScreen JMJD2A-Tudor / H3K4me3 peptide binding; Potency, µM (highest dose often 114 µM), inactives show at the top dose activity change, negative = inhibition, hits mostly inhibitors; hit rate 4.4% among 390,000; further: on the % scale 0 is the no-effect control and ±100 the full control effect; nearly all actives have a fitted effect of over 50% in size
BAZ2B block: qHTS Assay for Inhibitors of BAZ2B; AID 504333, 2011; hit rate 4.4% among 360,000; Potency, µM (titrated, usually from 114 µM), without a hit: at the highest dose activity change, negative = inhibition, most hits filed as inhibitors; AlphaScreen BAZ2B-H3K14Ac peptide displacement; further: on the % scale 0 is the no-effect control and ±100 the full control effect; nearly all actives have a fitted effect of over 60% in size
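Multi-concentration screen (max 110 uM) measuring displacement of acetylated histone H3 peptide from BAZ2B by AlphaScreen, using 50 nM protein, 50 nM peptide and 10 ug/mL streptavidin donor plus Ni-chelate acceptor beads.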
Numbers without * were called inactive; ! = not active in a repeat; [ ] = dose if it differs, or a comment. Most compounds without a hit are left out; they make up all but 12% or so of the library. The call rests on the fitted dose curve; in most records, active means well fitted curve in the direction sought with a large enough effect; inconclusive means small, poorly fitted or top-dose-only effect, or another doubt; inactive means no such curve, though single readings can be large; an effect the other way counts as inactive or inconclusive. Potency means the concentration at half of the fitted maximal effect.

COc1ccc(C)cc1Nc1n[n+](-c2ccccc2)c(-c2c(OC)ccc3ccccc23)s1 was read as HP1b chromo inh -16.1%, G9a block 20.8%[2.33 µM], JMJD2A Tudor inh inconclusive and BAZ2B block inconclusive.
Screening CC1CCN(CCCCOc2ccccc2F)CC1 returned HP1b chromo inh 0.9%, Sfp PPTase inh -6.4%, G9a block -14.7%, JMJD2A Tudor inh 10µM* and BAZ2B block 50.1µM*.
For Cc1[nH]n(-c2ccccc2)c(=O)c1C=Nc1ccc(S(=O)(=O)N(C)C)cc1 the results were HP1b chromo inh 15.2%, Sfp PPTase inh -0.7%, G9a block 2.2%[59 µM], JMJD2A Tudor inh 1.1%[57.1 µM] and BAZ2B block -35.6%.
CCN(CC)c1ccc(-c2n[nH]c(=S)n2-c2ccccc2C)cc1 was read as HP1b chromo inh -0.4%, Sfp PPTase inh inconclusive, G9a block inconclusive, JMJD2A Tudor inh -26.8% and BAZ2B block inconclusive.
Screening Cc1ccc(-c2ccc(C3C(C#N)=C(N)Oc4n[nH]c(C)c43)o2)cc1 (stereo not drawn) returned HP1b chromo inh inconclusive, Sfp PPTase inh 50.1µM*, G9a block inconclusive, JMJD2A Tudor inh inconclusive and BAZ2B block inconclusive.
`O=C1NN(c2ccccc2)C(=O)/C1=C/c1ccc(-c2ccc(Cl)c(C(=O)O)c2)o1` gave HP1b chromo inh inconclusive, Sfp PPTase inh -4.1%, G9a block 17.8µM*, JMJD2A Tudor inh 56.2µM* and BAZ2B block 50.1µM*.
For CSc1ccccc1C(=O)Nc1cc([N+](=O)[O-])ccc1C the results were HP1b chromo inh 15.2%, Sfp PPTase inh -12.7%, G9a block 10µM*, JMJD2A Tudor inh -3.4% and BAZ2B block -15.5%.
Screening CCOC(=O)C1=C(C)N(CC(C)C)C(=O)/C1=C\c1cccs1 returned HP1b chromo inh inconclusive, Sfp PPTase inh -15.8%, JMJD2A Tudor inh inconclusive and BAZ2B block 11.2µM*.
For COc1ccc(S(=O)(=O)N2CCCC(C(=O)N3CCN(C)CC3)C2)cc1Cl (stereo not drawn) the results were HP1b chromo inh 7.8%, Sfp PPTase inh 8.7%, JMJD2A Tudor inh -19.1% and BAZ2B block -7.5%.
N#CC1=C(SCC(=O)c2ccc(Cl)cc2)NC2=C(C(=O)CCC2)C1c1ccco1 (stereo not drawn) was read as HP1b chromo inh 3.6%, Sfp PPTase inh 44.7µM*, G9a block inconclusive, JMJD2A Tudor inh inconclusive and BAZ2B block inconclusive.
Screening Cc1cc2c(NCCc3ccccc3)ncnc2s1 returned HP1b chromo inh 34.3%, Sfp PPTase inh -6.3%, G9a block 50.1µM*, JMJD2A Tudor inh 3.5% and BAZ2B block inconclusive.
For CN(Cc1ccco1)C(=O)c1c[nH]c2ccc(S(=O)(=O)Nc3ccc4c(c3)OCCO4)cc2c1=O the results were HP1b chromo inh -25.8%, Sfp PPTase inh -13.2%, G9a block 89.1µM*, JMJD2A Tudor inh -26.0% and BAZ2B block inconclusive.
For Cc1cccnc1NC(=S)Nc1ncccc1C the results were HP1b chromo inh 25.1%, Sfp PPTase inh -20.7%, G9a block 20.2%[2.33 µM], JMJD2A Tudor inh -3.0% and BAZ2B block 4.0%.
For O=[N+]([O-])c1cccc(S(=O)(=O)Nc2cccc(-c3ccc(N4CCOCC4)nn3)c2)c1 the results were HP1b chromo inh 11.3%, G9a block 10µM*, JMJD2A Tudor inh -15.8% and BAZ2B block -9.0%.
For CC(C)(NC(=O)NC(CO)c1ccccc1)c1cccc(C(C)(C)NC(=O)NC(CO)c2ccccc2)c1 (stereo not drawn) the results were HP1b chromo inh 36.6%, G9a block 11.6%[2.33 µM], JMJD2A Tudor inh -20.7% and BAZ2B block -3.1%.
For Cn1c(=O)c2c(nc(N/N=C/c3ccc(OC(=O)c4ccco4)cc3)n2Cc2ccccc2Cl)n(C)c1=O the results were HP1b chromo inh 26.5%, Sfp PPTase inh -15.4%, G9a block 4.1%, JMJD2A Tudor inh -7.0% and BAZ2B block -8.9%.
Screening C=C1CCN(c2ccc(C(=O)O)cc2[N+](=O)[O-])CC1 returned HP1b chromo inh 56.0% and JMJD2A Tudor inh -14.3%.
CCNc1nc(NCC)nc(C(=O)Nc2ccccc2)n1 was read as HP1b chromo inh 58.4%, Sfp PPTase inh 6.1%, G9a block 7.7%[0.501 µM], JMJD2A Tudor inh 79.4µM* and BAZ2B block 10µM*.
`CCOc1cc(C2C3=C(CC(C)(C)CC3=O)OC3=C2C(=O)CC(C)(C)C3)cc([N+](=O)[O-])c1O` gave HP1b chromo inh 17.3%, Sfp PPTase inh 19.4%, G9a block inconclusive, JMJD2A Tudor inh -5.2% and BAZ2B block inconclusive.
Screening CCN(c1ccccc1)S(=O)(=O)c1ccc(C(=O)Nc2nnc(C3CC3)o2)cc1 returned HP1b chromo inh 15.4%, Sfp PPTase inh 33.3%, G9a block -24.8%, JMJD2A Tudor inh -17.2% and BAZ2B block 79.4µM*.
For Nc1ccc(Nc2ccccc2N)cc1 the results were HP1b chromo inh inconclusive, Sfp PPTase inh 2.8%, G9a block inconclusive, JMJD2A Tudor inh 50.1µM* and BAZ2B block 35.5µM*.
Screening O=C(CN1CCN(S(=O)(=O)c2ccc3ccccc3c2)CC1)N1CCc2ccccc2C1 returned HP1b chromo inh 2.1%, Sfp PPTase inh -0.5%, G9a block inconclusive, JMJD2A Tudor inh -32.6% and BAZ2B block -32.8%.
CSc1ncc2c(=O)[nH]c(-c3ccccc3)nc2n1 was read as HP1b chromo inh 56.1%, Sfp PPTase inh 13.1%, G9a block -10.4%[2.33 µM], JMJD2A Tudor inh -4.5% and BAZ2B block 7.3%.
Screening COc1ccc(OC)c(NC(=O)CSC2=C(C#N)C(c3ccco3)C3=C(CCCC3=O)N2)c1 (stereo not drawn) returned HP1b chromo inh -13.0%, Sfp PPTase inh -17.7%, G9a block 12.3%[12.7 µM], JMJD2A Tudor inh inconclusive and BAZ2B block -10.5%.
C=CCNC(=O)CSc1nc2sc3c(c2c(=O)n1CCCOC)CCC3 was read as HP1b chromo inh 45.1%, Sfp PPTase inh 8.2%, JMJD2A Tudor inh -13.5% and BAZ2B block inconclusive.
Screening COc1ccc2c(c1)c(=O)oc1cc3oc(C)c(C)c3cc12 returned Sfp PPTase inh 5.3%, G9a block inconclusive and BAZ2B block 56.2µM*.
For O=C(Nc1ccc(N2CCOCC2)cc1)C1=NN(c2ccccc2)C(=O)CC1 the results were HP1b chromo inh 8.2%, G9a block 44.7µM*, JMJD2A Tudor inh -18.6% and BAZ2B block -34.3%.
Screening Cc1cccc(-c2nnc3sc(-c4ccccc4C)nn23)c1 returned HP1b chromo inh 46.1%, Sfp PPTase inh 50.1µM*, G9a block 16.0%, JMJD2A Tudor inh -5.1% and BAZ2B block 1.7%.
For COc1ccccc1CNC(=O)N/C=C/c1ccc(Cl)cc1 the results were HP1b chromo inh -15.4%, Sfp PPTase inh 14.9%, G9a block 31.6µM*, JMJD2A Tudor inh -35.1% and BAZ2B block -13.2%.
